High-throughput results (PubChem BioAssay)
Rows were chosen to be rich in hits. Some 2.4% of all compounds tested hit in one or more screens of this group.
FEN1 inhibitor: qHTS Assay for the Inhibitors of Human Flap endonuclease 1 (FEN1) | P39748 | Recombinant FEN1 flap cleavage, fluorescence, 15 min | Potency, µM (top dose mostly 114 µM), for inactives: top-dose activity change, negative = inhibition, most hits filed as inhibitors | actives 0.35% (n = 390,000) | AID 588795, 2011; further: on the % scale 0 is the no-effect control and ±100 the full control effect; nearly all actives have a fitted effect of over 65% in size
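Nuclease activity of 10 nM FEN1 was measured after 15 min of room-temperature exposure to titrated compounds, by adding 50 nM flap substrate and reading plates at 0 and 15 min.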
Pol kappa inh: qHTS for Inhibitors of Polymerase Kappa; DNA polymerase kappa (Homo sapiens), Q9UBT6; purified Pol kappa, fluorescent DNA synthesis assay, 10 min; Potency, µM (top dose mostly 107 µM), for inactives: at the top dose activity, negative = inhibition, usual class: inhibitors; actives 0.53% (n = 400,000); AID 588579, 2011; further: on the % scale 0 is the no-effect control and ±100 the full control effect
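First, compounds were pin-transferred onto 10 nM Pol kappa. After 15 min at room temperature, substrate was added to 50 nM final. Fluorescence was then measured kinetically at 0 and 10 min.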
WRN helicase inh: qHTS for Inhibitors of WRN Helicase; WRN helicase unwinding, fluorescent forked duplex, kinetic; Potency, µM (doses to about 114 µM), without a hit: at the highest dose activity change, negative = inhibition, actives largely listed as inhibitors; actives 0.46% (n = 360,000); AID 651768, 2012; further: on the % scale 0 is the no-effect control and ±100 the full control effect; nearly all actives have a fitted effect of over 55% in size
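Kinetic fluorescence helicase assay: unwinding of a quenched forked DNA duplex (100 nM final) with 2 mM ATP final raises red fluorescence (525/598 nm). Compounds sat 15 min at room temperature with 20 nM WRN beforehand.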
POLH inh: qHTS for Inhibitors of Polymerase Eta. AID 588591, 2011. actives 1.2% (n = 390,000). Potency, µM (doses to about 114 µM), for the others: at the highest dose activity change, negative = inhibition, actives largely listed as inhibitors. recombinant Pol eta, fluorescent DNA replication assay; further: on the % scale 0 is the no-effect control and ±100 the full control effect
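Fluorescent replication assay: 50 nM final substrate added after a 15 min room-temperature compound preincubation with 10 nM enzyme. Signal taken at 0 min and again at 10 min.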
POLB inh: qHTS Assay for Inhibitors of DNA Polymerase Beta. P06746. Pol beta primer extension/strand displacement, fluorescence kinetic. Potency, µM (series often up to 114 µM), inactives show at the highest dose activity change, negative = inhibition, most hits filed as inhibitors. actives 1.3% (n = 340,000). AID 485314, 2010; further: on the % scale 0 is the no-effect control and ±100 the full control effect
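Homogeneous kinetic assay of primer extension and strand displacement by 10 nM Pol beta, preincubated 15 min at room temperature with compound before 50 nM substrate (final) was added. Read at 0 and 10 min; four-parameter Hill fit.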
POLI inh: qHTS for Inhibitors of Polymerase Iota. actives 1% (n = 390,000). DNA polymerase iota (Homo sapiens), Q9UNA4. Pol iota fluorescent replication assay, 10 min. Potency, µM (top dose mostly 115 µM), for the others: at the highest dose activity, negative = inhibition, hits mostly inhibitors
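Fluorescent replication assay read twice, at 0 min and 10 min after adding 50 nM (final) substrate. Enzyme (10 nM) and compounds were first incubated 15 min at room temperature; enzyme-free buffer wells were negative controls.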
* hit, by the source's call; ? = inconclusive; · = no result given; ! = not active in a repeat; [ ] = another dose, or the depositor's remark. The call rests on the fitted dose curve; in most records, active means well fitted curve in the direction sought with a large enough effect; inconclusive means small, poorly fitted or top-dose-only effect, or another doubt; inactive means no such curve, though single readings can be large; an effect the other way counts as inactive or inconclusive. Potency means the concentration at half of the fitted maximal effect.

SMILES	FEN1 inhibitor	Pol kappa inh	WRN helicase inh	POLH inh	POLB inh	POLI inh
COc1cccc(N2C(=O)NC(=O)/C(=C/c3ccc4c(c3)Cc3ccccc3-4)C2=O)c1	?	-17.5%	44.7µM*	0.8%	-19.6%	?
NCCc1c[nH]c2ccc(OCc3ccccc3)cc12	-6.6%	-9.0%	0.4%	5.5%	18.4%	-10.6%
O=C1CC(c2ccc(Br)cc2)c2c(c3ccccc3oc2=O)O1 (centres undefined)	-0.4%	3.4%[60.1 µM]	·	-13.9%	3.8%	?
O=C(CN1CC=C(c2ccccc2)CC1)Nc1c(Cl)cccc1Cl	6.0%	-13.6%	-13.4%	-6.2%	7.2%	7.8%
Cc1ccc2c(c1)C1CN(C)CCC1N2C(=O)c1ccco1 (centres undefined)	12.1%	-6.8%	-2.9%	4.2%	-0.4%	12.3%
O=C(O)c1cc(O)c(O)c(O)c1	·	10µM*!	·	·	·	·
CCn1c(=O)cc(OCC(=O)N2CCC3(CC2)OCCO3)c2ccccc21	3.3%	-1.6%	-0.2%	-7.5%	-0.8%	9.6%
CN1CCc2cc3c(cc2C1O)OCO3 (centres undefined)	·	-5.6%[60.1 µM]	·	·	·	·
COc1cccc(-n2c(/C=C/c3ccc(O)c(O)c3)nc3ccccc3c2=O)c1	?	-43.2%	-30.7%	28.2µM*	8.91µM*	22.4µM*
Cc1cccc(N2C(=O)/C(=C/N3CCN(C(=O)c4ccco4)CC3)C(=O)NC2=S)c1	-11.5%	-4.3%	?	-6.3%	8.7%	2.6%
Cc1ccc(/C=C2\C(=O)NC(=S)N(c3ccccc3F)C2=O)s1	?	?	50.1µM*	?	?	?
NC(N)=Nc1ccc2[nH]c3c(c2c1)C[C@@]1(O)[C@H]2Cc4ccc(O)c5c4[C@@]1(CCN2CC1CC1)[C@H]3O5	50.1µM*	-19.7%[60.1 µM]	?	-28.1%	3.5%[57.1 µM]	?
COc1cc(/C=C/[N+](=O)[O-])ccc1O	?	-43.2%	-6.7%	5.1%	1.6%	31.6µM*
CC(=O)N[C@@H]1CC[C@@]2(O)[C@H]3Cc4ccc(O)c5c4[C@@]2(CCN3CC2CC2)[C@@H]1O5	-6.4%	-5.6%	8.8%	-2.6%	·	6.2%
CN1C(=O)/C(=C\N2CCc3ccccc32)C(=O)NC1=S	-18.1%	-27.2%	50.1µM*	-5.6%	1.9%	?
COc1ccc(N2C(=O)/C(=C/c3cccs3)C(=O)NC2=S)cc1	-3.9%	-31.8%	44.7µM*	3.9%	-1.0%	?
C=CCSC1=N/C(=C\c2cc(OC)c3c(c2)OCO3)C(=O)S1	-16.8%	-20.8%	-21.9%	?	22.4µM*	?
CCN(CC)c1ccc(/C=C/[N+](=O)[O-])cc1	?	2.2%	-19.7%	-10.4%	-12.5%	?
N/C(=N/[N+](=O)[O-])N1CCN(C(=O)c2ccc(Cl)cc2)CC1	-5.0%	-7.4%	12.4%	-1.7%	-2.6%	-5.9%
COc1ccc(N2C(=O)/C(=C/c3ccc(N(C)C)o3)C(=O)NC2=S)cc1	14.3%	-18.0%	-5.4%	-25.4%	2.4%	?
O=C1NC(=O)N(c2ccccc2)C(=O)/C1=C/c1coc2ccc(O)cc2c1=O	-1.8%	?	?	?	3.0%	22.4µM*
O=C1NC(=O)N(c2ccc(Cl)cc2)C(=O)/C1=C/c1coc2ccc(O)cc2c1=O	-18.8%	?	?	?	?	?
CC1(C)CC(=O)C(C=NCCN2CCN(C(=O)Cc3ccccc3)CC2)=C(O)C1	-12.4%	-2.7%	-2.7%	6.2%	3.3%	-4.0%[58.9 µM]
O=C1NC(=S)N(c2ccc(F)cc2)C(=O)/C1=C/c1ccccc1O	16.5%	-0.6%	-0.4%[57.1 µM]	-9.0%	-18.7%	35.3%
CCc1ccc(N2C(=O)NC(=O)/C(=C/c3cccn3CCOc3ccc(C)cc3)C2=O)cc1	1.3%	-14.5%	-1.8%	?	35.2%	?
SMILES	FEN1 inhibitor	Pol kappa inh	WRN helicase inh	POLH inh	POLB inh	POLI inh
CCOc1cc(/C=C2/C(=O)NC(=O)N(c3ccc(CC)cc3)C2=O)ccc1OC(=O)c1cccs1	-0.5%	-3.2%	50.1µM*	44.7µM*	-13.2%	-17.7%
Cc1ccc(/C=C2\C(=O)NC(=S)N(c3ccc(F)cc3)C2=O)s1	2.7%	-19.5%	50.1µM*	?	?	?
c1ccc2c(c1)[IH]c1ccccc1-2	50.1µM*	-8.2%	-7.7%	-2.3%	·	?
Cc1ccc(N2C(=O)NC(=O)C3(Cc4ccccc4N4CCCC43)C2=O)cc1 (centres undefined)	2.3%	-29.5%	-9.3%	?	2.4%	-0.1%
CCCCCCCCCCCCCCCC[n+]1ccccc1	79.4µM*	9.2%	-3.2%	-18.6%	·	19.6%
CC(N)C(O)c1ccc(O)c(O)c1 (centres undefined)	·	3.16µM*!	·	·	·	·
Oc1ccccc1O	-3.6%	50.1µM*	1.1%[11.6 µM]	?	39.8µM*	79.4µM*
COc1cc(/C=C2/C(=O)NC(=O)N(c3ccccc3)C2=O)ccc1O	3.1%	3.1%	?	9.8%	1.8%	17.3%
O=c1c2ccccc2nc(/C=C/c2ccc(O)cc2)n1-c1cccc(O)c1	?	?	?	56.2µM*	3.98µM*	25.1µM*
Cc1cc(OCC(=O)NCC(O)c2ccccc2)c2c3c(c(=O)oc2c1)CCCC3 (centres undefined)	-26.8%	-6.0%	0.9%	-2.0%	-2.3%	?
CC(N)[C@@H](O)c1ccccc1 (some centres undefined)	·	-6.1%[60.1 µM]	·	·	·	·
Cc1ccc(N2C(=O)/C(=C/N3CCN(C(=O)c4ccco4)CC3)C(=O)NC2=S)cc1C	-13.5%	-8.2%	?	-7.6%	-0.7%	17.8µM*
Cc1ccc2c(c1)C1CN(C)CCC1N2C(=O)Cn1cnc2c1c(=O)n(C)c(=O)n2C (centres undefined)	1.5%	3.9%	5.4%	-14.0%	43.2%	-7.5%
CN1C(=O)C(=Cc2ccc(N3CCOCC3)c([N+](=O)[O-])c2)C(=O)N(C)C1=O	·	·	·	·	7.9%	·
CN1CC[C@@]2(C)c3cc(O)ccc3N(C)C12 (some centres undefined)	10.1%	-4.6%[60.1 µM]	·	?	-7.6%[57.1 µM]	28.2µM*!
COc1ccc(/C=C2\C(=O)NC(=O)N(Cc3ccccc3)C2=O)c(OC)c1OC	?	-3.0%	-5.9%	-6.0%	6.9%	?
CCCCn1c(O)c(C(C)=NCCc2ccccc2)c(=O)[nH]c1=O	-6.0%	1.8%	0.5%	-8.9%	-20.1%	-16.3%
CCN(CC)C(=O)c1c(C)[nH]c(=S)c(C#N)c1-c1ccco1	-0.3%	3.7%	50.1µM*	-13.8%	0.7%	101.9%
